The text below walks through data of PubChem BioAssay AID2025 (NMMLSC, 2009).

Among all 330,000 compounds or so, about 980 (0.3%) were called active. Many of the other results were omitted from the sample, so actives are more common in it than they were. Unmarked numbers belong to inactive results.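 How the source made its calls: active means percent response vs DMSO below 50%; inconclusive means fewer than 70 events counted for the yeast strain; inactive means the rest.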

A short description of the experiment: RPL19A-GFP expression modulators in yeast, primary screen, cell-based, S. cerevisiae, multiplex flow cytometry, MLPCN (AID 2025).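 Further: median channel GFP fluorescence of the barcoded RPL19A-GFP strain; ratio of sample median GFP to plate DMSO average so 100% = DMSO; lower means less RPL19A-GFP as with rapamycin TOR inhibition.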 Particulars: S. cerevisiae RPL19A-GFP strain, 3 h, at 10 µM, hits give low values. On the technique in general: A flow cytometer gives signals particle by particle.
`O=C1C=CC(=O)N1c1ccc(N2CCCCC2)cc1`: the percent response vs DMSO is 64.6%.

In the case of `COc1ccc2[nH]c(=O)c(C3c4cc(OC)c(OC)cc4CCN3C(=O)c3ccco3)cc2c1` (stereo unspecified), the percent response vs DMSO is 103%.

With `O=C(O)c1cc(S(=O)(=O)NC2CCCc3ccccc32)ccc1O` (stereo unspecified), the percent response vs DMSO is 34.1% [may fluoresce violet] (active).

Regarding `COc1ccc(CN2CC(C(=O)NCCN3CCN(c4ccccc4F)CC3)CC2=O)cc1` (stereo unspecified), the percent response vs DMSO is 99.6%.

Take `CCCC(NC(=O)c1ccco1)c1nc2ccccc2[nH]1` (stereo unspecified): the percent response vs DMSO is 104%.

With `CCCCCC(O)c1cccc(OCc2ccc3ccccc3n2)c1` (stereo unspecified), the percent response vs DMSO is 88.3%.

Consider `COc1ccc(CCNc2cc(N3CCN(C(=O)c4ccccc4OC)CC3)ccc2[N+](=O)[O-])cc1OC`, for which the percent response vs DMSO was 19.6% [may fluoresce violet] (active).

Consider `Cc1cccn2c(=O)c3cc(C#N)c(=NC(=O)c4cccnc4)n(CC4CCCO4)c3nc12` (stereo unspecified), for which the percent response vs DMSO is 97.3%.

Consider `O=C(Cc1ccccc1)NNS(=O)(=O)c1ccc([N+](=O)[O-])cc1`, for which the percent response vs DMSO was 97.4%.

Turning to `O=c1c2c(nc3cc(-c4cccc(Cl)c4)[nH]n13)CCCC2`, the percent response vs DMSO was 99.2%.

With `CCCc1ccc(-c2c(C)sc(NC(=O)c3ccnn3C)c2C#N)cc1`, the percent response vs DMSO was 98%.

As to `CCOc1ccccc1N1C(=O)CC(Sc2nccc(C)n2)C1=O` (stereo unspecified), the percent response vs DMSO is 101%.

Regarding `O=C(c1ccco1)N(Cc1nc2ccccc2c(=O)[nH]1)C1CCCC1`, the percent response vs DMSO was 16.5% [may fluoresce violet] (active).

As for `CN(CCc1cnn(C)c1)Cc1cn(C)nc1-c1ccccc1F`, the percent response vs DMSO was 96.2%.

With `COc1ccc(S(=O)(=O)NC(C)C(=O)NCc2ccncc2)cc1Cl` (stereo unspecified), the percent response vs DMSO is 99.9%.

Take `CC(=O)Nc1ccc(NC(=O)CC2CCCC2)cc1`: the percent response vs DMSO was 42.2% [may fluoresce violet] (active).

As for `Cc1ccc(NC(=S)N(CCCN2CCCC2)Cc2cccn2Cc2ccc(Cl)cc2)cc1`, the percent response vs DMSO was 99.4%.

For `COC(=O)c1cc(C(=O)OCC(=O)Nc2cc(C)on2)cc([N+](=O)[O-])c1`, the percent response vs DMSO is 41.7% [may fluoresce violet] (active).

In the case of `O=C(CCC(=O)N1CCN(S(=O)(=O)c2ccccc2)CC1)NC1CCCc2ccccc21` (stereo unspecified), the percent response vs DMSO is 101%.

Regarding `CCOC(=O)c1c(CN(C)C)n(-c2ccccc2)c2cc(Br)c(O)cc12`, the percent response vs DMSO is 98%.

`CC(C)c1ccc(C2C(C#N)=C(N)Oc3c2oc(CO)cc3=O)cc1` (stereo unspecified): the percent response vs DMSO is 44% [may fluoresce violet] (active).

In the case of `O=C(CS(=O)(=O)c1cn(Cc2ccc(Cl)cc2)c2ccccc12)N1CCOCC1`, the percent response vs DMSO was 91.2%.

On to `Cc1ccc(SCCSc2ncccn2)cc1`, for which the percent response vs DMSO is 109%.

In the case of `O=C(CN1CCN(S(=O)(=O)c2ccc(Br)cc2)CC1)Nc1ccccc1C(=O)c1ccccc1`, the percent response vs DMSO was 100%.

With `OCC(O)CN(c1ccccc1)c1ccccc1` (stereo unspecified), the percent response vs DMSO was 94.3%.

As for `Nn1c(SCC(=O)Nc2nccs2)nncc1=O`, the percent response vs DMSO was 95.5%.
